In PubChem BioAssay (NCI):
Compounds without any hit were thinned out: in the full panel of roughly 79,000, 15% have a hit. Activity calls are given as the source filed them. Cut-off read from the data, not from the text of the source: active = growth inhibition above about 70%; inactive = the rest.

What was measured:
[1] = NCI Yeast Anticancer Drug Screen. Data for the rad52 strain (AID 147);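 note: 0% = growth of vehicle-treated control cultures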; conditions: S. cerevisiae rad52 mutant growth inhibition, hits give high values
Method in brief: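 Genetically altered yeast (DNA damage repair defect) treated with compound; inhibition calculated relative to vehicle.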

[2] = NCI Yeast Anticancer Drug Screen. Data for the wt1 strain (AID 149);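 note: 0% = growth of vehicle-treated wt1 cultures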; conditions: S. cerevisiae wt1 strain (SPY 50644) growth inhibition, hits give high values
Method in brief: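 Measured: growth of wt1 yeast under compound versus vehicle treatment, reported as inhibition.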

[3] = NCI Yeast Anticancer Drug Screen. Data for the rad50EPP+ strain (AID 151);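 note: 0% = growth of vehicle-treated control cultures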; conditions: S. cerevisiae rad50 mutant strain, hits give high values
Method in brief: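 Strain rad50EPP+; compound exposure; % growth inhibition vs vehicle.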

[4] = NCI Yeast Anticancer Drug Screen. Data for the mgt1 strain (AID 153); conditions: S. cerevisiae mgt1 mutant growth inhibition, hits give high values
Method in brief: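 Read-out: yeast growth inhibition vs vehicle control. Strain mgt1, drawn from a panel altered in DNA damage repair or cell cycle control.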

[5] = NCI Yeast Anticancer Drug Screen. Data for the rad50 strain (AID 155);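 note: 0% = growth of vehicle-only cultures of the same strain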; conditions: S. cerevisiae rad50 strain growth inhibition, hits give high values
Method in brief: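 Growth of the mutant yeast was measured after compound exposure and referenced to vehicle-treated cultures.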

[6] = NCI Yeast Anticancer Drug Screen. Data for the mec2-1 strain (AID 157); conditions: S. cerevisiae mec2-1 strain, hits give high values
Method in brief: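 Cells of the genetically defined mec2-1 yeast strain are incubated with test compound. Inhibition of growth is calculated against vehicle-treated controls.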

[7] = NCI Yeast Anticancer Drug Screen. Data for the rad14 strain (AID 159);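 note: 0% = growth of vehicle-treated control cultures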; conditions: S. cerevisiae rad14 strain growth inhibition, hits give high values
Method in brief: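 Here, inhibition of yeast growth was measured after compound exposure, using a strain with a genetic defect in DNA damage repair and vehicle-treated cultures as the reference.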

[8] = NCI Yeast Anticancer Drug Screen. Data for the sgs1 mgt1 strain (AID 161);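 note: 0% = growth of cultures given vehicle only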; conditions: S. cerevisiae sgs1 mgt1 strain, hits give high values
Method in brief: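 Genetically altered yeast, compound exposure, growth inhibition relative to vehicle.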

[9] = NCI Yeast Anticancer Drug Screen. Data for the CLN2oe strain (AID 163);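 note: 0% = growth of vehicle-only control cultures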; conditions: S. cerevisiae CLN2oe strain, hits give high values
Method in brief: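 Strain altered in cell-cycle control, incubated with compound; growth compared to solvent-treated controls.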

[10] = NCI Yeast Anticancer Drug Screen. Data for the cln2 rad14 strain (AID 165);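 note: 0% = growth equal to vehicle treated cultures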; conditions: S. cerevisiae cln2 rad14 strain, hits give high values
Method in brief: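 The screen exposed genetically defined yeast (cln2 rad14) to test compounds and scored growth inhibition relative to vehicle-treated controls.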

[11] = NCI Yeast Anticancer Drug Screen. Data for the bub3 strain (AID 167); conditions: S. cerevisiae bub3 mutant strain, hits give high values
Method in brief: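 Whole-cell yeast assay. The mutant strain was incubated with compounds, and growth inhibition was determined by comparison with vehicle-treated cells.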

[12] = NCI Yeast Anticancer Drug Screen. Data for the wt2 strain (AID 169);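 note: 0% = growth of vehicle-treated yeast cultures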; conditions: S. cerevisiae wt2 strain growth inhibition, hits give high values
Method in brief: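 Steps: yeast strain treated with compound; growth recorded; inhibition calculated relative to cultures given vehicle alone.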

[13] = NCI Yeast Anticancer Drug Screen. Data for the mlh1 strain (AID 171);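 note: 0% = growth of vehicle-treated control cultures of the same strain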; conditions: S. cerevisiae mlh1 strain growth inhibition, hits give high values
Method in brief: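 Yeast screen: mutant strain plus compound, growth scored against vehicle control wells.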

[14] = NCI Yeast Anticancer Drug Screen. Data for the sgs1 strain (AID 173);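 note: 0% = growth of vehicle-only control cultures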; conditions: S. cerevisiae sgs1 mutant, hits give high values
Method in brief: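 Inhibition of yeast growth served as the measure. The mutant strain was treated with each compound, and growth was normalised to cultures receiving vehicle alone.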

[15] = NCI Yeast Anticancer Drug Screen. Data for the mlh1 rad18 strain (AID 175); conditions: S. cerevisiae mlh1 rad18 strain growth inhibition, hits give high values
Method in brief: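 Compound-treated yeast growth, normalised to vehicle controls. Strain bears defined DNA repair mutations.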

[16] = NCI Yeast Anticancer Drug Screen. Data for the rad18 strain (AID 177); conditions: S. cerevisiae rad18 mutant growth inhibition, hits give high values
Method in brief: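 Inhibition values reflect reduced yeast growth compared with vehicle-treated controls, using a strain engineered with a DNA damage repair defect.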

[17] = at 5.0 µM (retest, dose inferred, filed as 0.5)
[18] = at 50.0 µM (retest, dose inferred, filed as 5.0)

Measured: growth inhibition

O=c1[nH]c2ccccc2c2nc3ccccc3n12
inactive: [1]; at 1.2 µM -43% | [1]; at 3.7 µM -34% | [1]; at 11.0 µM 8% | [2]; at 1.2 µM -39% | [2]; at 3.7 µM -44% | [2]; at 11.0 µM -8% | [2]; at 33.0 µM 3% | [2]; at 100.0 µM -17% | [3]; at 1.2 µM 10% | [3]; at 3.7 µM 16% | [3]; at 11.0 µM 48% | [4]; at 1.2 µM -34% | [4]; at 3.7 µM -14% | [4]; at 11.0 µM 26% | [4]; at 33.0 µM 40% | [4]; at 100.0 µM 8% | [5]; at 1.2 µM -17% | [5]; at 3.7 µM -6% | [5]; [17] 51% | [5]; at 50.0 µM 15.6% | [6]; at 1.2 µM -48% | [6]; at 3.7 µM -50% | [6]; [17] 62% | [6]; at 11.0 µM -41% | [6]; at 33.0 µM -42% | [6]; at 50.0 µM 12.7% | [6]; at 100.0 µM 12% | [7]; at 1.2 µM -39% | [7]; at 3.7 µM -43% | [7]; at 11.0 µM -50% | [7]; at 33.0 µM 7% | [7]; at 100.0 µM -8% | [8]; [17] -17% | [8]; [18] 22% | [9]; at 1.2 µM 12% | [9]; at 3.7 µM -2% | [9]; at 11.0 µM 15% | [9]; at 33.0 µM 40% | [9]; at 100.0 µM 26% | [10]; [17] 33% | [10]; [18] 59% | [11]; at 1.2 µM -11% | [11]; at 3.7 µM 5% | [11]; [17] 45% | [11]; at 11.0 µM 11% | [11]; at 33.0 µM 60% | [11]; at 100.0 µM 42% | [12]; at 1.2 µM -53% | [12]; at 3.7 µM -47% | [12]; at 11.0 µM -47% | [12]; at 33.0 µM -15% | [12]; at 100.0 µM 26% | [13]; at 1.2 µM -40% | [13]; at 3.7 µM -22% | [13]; at 11.0 µM -14% | [13]; at 33.0 µM 38% | [13]; at 100.0 µM 37% | [14]; at 1.2 µM -43% | [14]; at 3.7 µM -58% | [14]; at 11.0 µM -64% | [14]; at 33.0 µM 23% | [14]; at 100.0 µM -14% | [15]; [17] 49% | [15]; at 50.0 µM 47.1%
active: [1]; at 33.0 µM 72% | [1]; at 100.0 µM 70% | [3]; at 33.0 µM 90% | [3]; at 100.0 µM 92% | [5]; at 11.0 µM 77% | [5]; at 33.0 µM 78% | [5]; [18] 94% | [5]; at 100.0 µM 88% | [6]; [18] 97% | [11]; [18] 74% | [15]; [18] 86%

S=C(S)NCC1CCC(CNC(=S)S)CC1 (stereo not given)
active: [1]; at 100.0 µM 81% | [2]; at 100.0 µM 77% | [3]; at 100.0 µM 81% | [4]; at 100.0 µM 89% | [5]; [18] 98% | [5]; at 100.0 µM 83% | [6]; [18] 98% | [6]; at 100.0 µM 94% | [7]; at 100.0 µM 92% | [9]; at 100.0 µM 70% | [11]; [18] 77% | [11]; at 100.0 µM 93% | [14]; at 100.0 µM 87% | [15]; [18] 99% | [16]; at 100.0 µM 78%
inactive: [1]; at 1.2 µM -10% | [1]; at 3.7 µM -12% | [1]; at 11.0 µM -12% | [1]; at 33.0 µM 20% | [2]; at 1.2 µM -11% | [2]; at 3.7 µM -5% | [2]; at 11.0 µM -5% | [2]; at 33.0 µM 20% | [3]; at 1.2 µM -3% | [3]; at 3.7 µM 3% | [3]; at 11.0 µM 24% | [3]; at 33.0 µM 41% | [4]; at 1.2 µM -8% | [4]; at 3.7 µM 0% | [4]; at 11.0 µM 5% | [4]; at 33.0 µM 18% | [5]; at 1.2 µM 8% | [5]; at 3.7 µM 3% | [5]; [17] 31% | [5]; at 11.0 µM -4% | [5]; at 33.0 µM 22% | [5]; at 50.0 µM 67% | [6]; at 1.2 µM -9% | [6]; at 3.7 µM -2% | [6]; [17] 64% | [6]; at 11.0 µM 5% | [6]; at 33.0 µM 43% | [6]; at 50.0 µM 59.1% | [7]; at 1.2 µM 13% | [7]; at 3.7 µM 19% | [7]; at 11.0 µM 13% | [7]; at 33.0 µM 27% | [8]; [17] -13% | [8]; [18] 61% | [9]; at 1.2 µM 0% | [9]; at 3.7 µM 12% | [9]; at 11.0 µM 13% | [9]; at 33.0 µM 18% | [10]; [17] -7% | [10]; [18] 46% | [11]; at 1.2 µM 16% | [11]; at 3.7 µM -10% | [11]; [17] 19% | [11]; at 11.0 µM 19% | [11]; at 33.0 µM 63% | [14]; at 1.2 µM -3% | [14]; at 3.7 µM 14% | [14]; at 11.0 µM 16% | [14]; at 33.0 µM 48% | [15]; [17] 44% | [15]; at 50.0 µM 43.5% | [16]; at 1.2 µM 2% | [16]; at 3.7 µM 6% | [16]; at 11.0 µM 16% | [16]; at 33.0 µM 18%
